Our source for the growth values is PubChem BioAssay (NCI).

Compounds without any hit were thinned out: in the full panel of roughly 83,000, 20% have a hit.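 Plates (96-well) were seeded with cells, treated with compound at one concentration, and incubated for 48 hours before percent growth was determined.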 Unmarked numbers belong to inactive results. Active and inactive are the calls of the source. Rule for the calls: active = growth percent below 10; inactive = the rest.

Test systems include K-562 leukemia; MDA-MB-231 breast; RXF 393 renal; SF-268 CNS; SF-295 CNS; SF-539 CNS; UACC-257 melanoma; M14 melanoma; HCT-15 colon; HT29 colon; SNB-75 CNS; SNB-19 CNS; U251 CNS; PC-3 prostate; SK-MEL-5 melanoma; UACC-62 melanoma; LOX IMVI melanoma; SK-MEL-28 melanoma; SK-MEL-2 melanoma; MALME-3M melanoma.
Experiment in all cases: NCI-60 one-dose screen, 48 h (100 = growth as untreated, 0 = no growth, -100 = all killed)
Holding throughout (details): 10 µM

With `Nc1ccc2cc(S(=O)(=O)O)cc(O)c2c1N=Nc1ccc(F)cc1`, the growth with K-562 leukemia is 119%; with MDA-MB-231 breast, 112%; in the test on RXF 393 renal it was 119%; in the test with SF-268 CNS, 114%; in the test on SF-295 CNS, 110%; in the test on SF-539 CNS, 95.9%. The growth was 106% in the test with UACC-257 melanoma; 100% in the test on M14 melanoma; 105% in the test with HCT-15 colon; 107% in the test with HT29 colon; 123% with SNB-75 CNS; 104% in the test with SNB-19 CNS. The growth with U251 CNS was 115%; in the test with PC-3 prostate, 91.5%; in the test on SK-MEL-5 melanoma it was 108%; in the test on UACC-62 melanoma it was 96%; in the test on LOX IMVI melanoma, 93.5%; with SK-MEL-28 melanoma, 132%. Besides, the growth with SK-MEL-2 melanoma was 101%.
Turning to `COC(=O)c1c(-c2ccccc2)csc1NC(=O)c1c(-c2ccccc2)noc1C`, the growth in the test on K-562 leukemia was 18.5%; in the test with MDA-MB-231 breast, 59.2%; with RXF 393 renal, 38.8%; in the test on SF-268 CNS, 36.5%; in the test on SF-295 CNS, 43.8%; in the test with SF-539 CNS it was 33.2%. Further, the growth in the test on UACC-257 melanoma was 45.5%; with M14 melanoma, 52.3%; in the test on HCT-15 colon, 14.5%; with HT29 colon it was 7.12% (active); with SNB-75 CNS, 48.1%; with SNB-19 CNS it was 43.9%. Further, the growth was 13.3% with U251 CNS; 32.5% in the test on PC-3 prostate; 32% with SK-MEL-5 melanoma; 48.3% in the test with UACC-62 melanoma; -50% (active) in the test with LOX IMVI melanoma; 47.9% in the test with SK-MEL-28 melanoma. Further, in the test with SK-MEL-2 melanoma, the growth is 61.2%.
As for `Cc1ccc2oc3nc(C)c(C(=O)NCc4ccccc4)cc3c(=O)c2c1`, the growth is 18.4% in the test with K-562 leukemia; 88.8% in the test on MDA-MB-231 breast; 120% with RXF 393 renal; 95.3% in the test on SF-268 CNS; 41.9% in the test with SF-295 CNS; 99.3% in the test with SF-539 CNS. In addition, the growth was 69.2% in the test with UACC-257 melanoma; 29% in the test with M14 melanoma; 78.8% in the test on HCT-15 colon; 95% in the test on HT29 colon; 88% in the test on SNB-75 CNS; 83.2% with SNB-19 CNS. Besides, the growth was 79% in the test with U251 CNS; 93.5% with PC-3 prostate; 76.9% in the test with SK-MEL-5 melanoma; 25.6% in the test on UACC-62 melanoma; 68.8% in the test with LOX IMVI melanoma; 78.1% in the test on SK-MEL-28 melanoma. Moreover, the growth with SK-MEL-2 melanoma is 8.63% (active).
Consider `Cc1cs/c(=N\NC(=O)c2cc(-c3cc4ccccc4o3)nn2-c2ccccc2)n1-c1ccccc1`, for which the growth in the test on K-562 leukemia is 94.2%; with MALME-3M melanoma it was 99.5%; with MDA-MB-231 breast it was 84%; in the test on SF-268 CNS it was 92.5%; in the test on SF-295 CNS, 85%; in the test on SF-539 CNS it was 106%. Also, the growth in the test with M14 melanoma was 95.8%; with HCT-15 colon it was 96.6%; with HT29 colon it was 93.6%; with SNB-75 CNS, 89.7%; in the test on U251 CNS, 87.6%; in the test on PC-3 prostate, 114%. Further, the growth in the test on SK-MEL-5 melanoma was 42.5%; in the test on UACC-62 melanoma it was 79.6%; in the test with LOX IMVI melanoma, 82.7%; with SK-MEL-28 melanoma it was 102%; in the test with SK-MEL-2 melanoma, 91.6%.
For the compound `CCN(CC)CCCC(C)Nc1ccc2ccc(Cl)cc2n1` (configuration not stated), the growth in the test with K-562 leukemia was 95.6%; in the test on MALME-3M melanoma it was 115%; in the test on MDA-MB-231 breast, 90.3%; with SF-268 CNS, 96.8%; in the test with SF-295 CNS, 95.3%; with SF-539 CNS it was 101%. Besides, the growth is 103% in the test on M14 melanoma; 86.1% in the test on HT29 colon; 77% in the test with SNB-75 CNS; 104% in the test with SNB-19 CNS; 92.7% with U251 CNS; 90.5% in the test on PC-3 prostate. Besides, the growth with SK-MEL-5 melanoma is 97.7%; in the test on UACC-62 melanoma, 103%; with LOX IMVI melanoma it was 95%; in the test on SK-MEL-28 melanoma, 106%; with SK-MEL-2 melanoma, 117%.
For `ClC(Cl)(Cl)c1nc2nccnc2[nH]1`, the growth with K-562 leukemia is 101%; in the test on MALME-3M melanoma, 102%; in the test on RXF 393 renal, 111%; in the test with SF-268 CNS, 113%; in the test with SF-295 CNS, 78.9%; with SF-539 CNS, 99.6%. Besides, the growth was 108% with UACC-257 melanoma; 103% with M14 melanoma; 103% in the test on HCT-15 colon; 102% in the test on HT29 colon; 83.4% in the test with SNB-75 CNS; 102% with SNB-19 CNS. Moreover, the growth in the test with U251 CNS is 104%; in the test with PC-3 prostate, 102%; in the test with SK-MEL-5 melanoma, 113%; with UACC-62 melanoma, 107%; in the test with LOX IMVI melanoma, 102%; in the test with SK-MEL-28 melanoma, 110%. For the same compound, in the test on SK-MEL-2 melanoma, the growth was 109%.
For `CCN(CC)CCOc1nc2ccc(OC)cc2c2c1-c1ccc(OC)cc1C2=O`, the growth in the test on K-562 leukemia is -43.5% (active); with MDA-MB-231 breast, 20.5%; in the test with RXF 393 renal, 4.4% (active); in the test on SF-268 CNS, 17.3%; with SF-295 CNS, -2.73% (active); in the test on SF-539 CNS, 28.8%. Also, the growth was -52.8% (active) in the test on UACC-257 melanoma; -83.3% (active) in the test with M14 melanoma; -59.4% (active) in the test on HCT-15 colon; -61.4% (active) in the test with HT29 colon; -1.45% (active) with SNB-75 CNS; 33.5% with SNB-19 CNS. The growth is -87.9% (active) in the test with U251 CNS; -0.151% (active) in the test with PC-3 prostate; -36.1% (active) with SK-MEL-5 melanoma; 36% with UACC-62 melanoma; -74.6% (active) in the test with LOX IMVI melanoma; -12.6% (active) in the test with SK-MEL-28 melanoma. In the test with SK-MEL-2 melanoma, the growth was 20.8%.
As for `O=C(Nc1ccncc1)C(=O)c1cn(S(=O)(=O)c2ccc(F)cc2)c2ccccc12`, the growth in the test with K-562 leukemia is 9.29% (active); in the test on MDA-MB-231 breast it was 57.8%; in the test on RXF 393 renal, 68.1%; in the test with SF-268 CNS, 47.9%; in the test on SF-295 CNS it was 61.3%; in the test with SF-539 CNS, 16.2%. In addition, the growth in the test on UACC-257 melanoma is 49.1%; in the test with M14 melanoma, 14%; in the test on HCT-15 colon, 23.1%; in the test with HT29 colon, 1.81% (active); in the test with SNB-75 CNS it was 45%; in the test on SNB-19 CNS, 67.2%. Further, the growth in the test on U251 CNS was 19.4%; in the test on PC-3 prostate it was 27.4%; in the test with SK-MEL-5 melanoma, 17.7%; in the test with UACC-62 melanoma, 36.1%; in the test with LOX IMVI melanoma it was 38.3%; in the test on SK-MEL-28 melanoma it was 56.1%. Further, in the test on SK-MEL-2 melanoma, the growth was 11.2%.
`c1ccc(C(NC2CC3CCC2C3)c2ccccc2)cc1` (configuration not stated): the growth in the test with K-562 leukemia was 92.8%; in the test with MDA-MB-231 breast, 96.1%; in the test with RXF 393 renal, 102%; with SF-268 CNS it was 105%; in the test on SF-295 CNS, 94.7%; in the test on SF-539 CNS it was 111%. The growth in the test with UACC-257 melanoma was 102%; with M14 melanoma, 93.1%; in the test on HCT-15 colon, 97.6%; in the test on HT29 colon it was 85.8%; in the test on SNB-75 CNS it was 93.5%; with SNB-19 CNS, 99%. For the same compound, the growth is 91.9% in the test with U251 CNS; 97.2% in the test on PC-3 prostate; 99.7% in the test with SK-MEL-5 melanoma; 87.2% in the test with UACC-62 melanoma; 95.3% in the test on LOX IMVI melanoma; 110% with SK-MEL-28 melanoma. Further, the growth with SK-MEL-2 melanoma was 89.6%.
